Compound activity deposited in PubChem BioAssay by The Scripps Research Institute Molecular Screening Center.
A selection: hits, their analogues and other compounds. The true share with any hit is near 3.2%.
rCAG binder – molecules binding r(CAG) RNA repeats; r(CAG) RNA repeat, TO-PRO-1 dye displacement fluorescence; inhibition, % at 3 µM; 1.3% of 370,000 active; AID 651821;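 active = inhibition above the plate cutoff, the mean of all test compounds on that plate plus 3 SD, cut at about 35% in these data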;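 note: 0% = DMSO alone and 100% = 100 µM mitoxantrone as full dye displacement; higher means more dye released from RNA so lower well fluorescence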
bovine MsrA act – bovine methionine sulfoxide reductase A activation; purified bovine MsrA, absorbance read-out; activation, % at 10.6 µM; 0.3% of 360,000 active; AID 602163; in the data active = activation above about 7.5%;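 note: 0% = vehicle and 100% = reference activator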
MsrA inh – inhibits bovine methionine sulfoxide reductase A; AID 651718; 0.75% of 360,000 active; inhibition, % at 15.5 µM; purified bovine MsrA, absorbance read-out; in the data active = inhibition above about 4.5%;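 note: 0% = vehicle wells with enzyme and 100% = reference inhibitor wells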
PG9 binder – PG9 antibody binding by small molecule. inhibition, % at 6.7 µM. TR-FRET gp120-PG9 antibody binding. 0.43% of 360,000 active; in the data active = inhibition above about 8.5%
sPLA2-III inh – Blocks human group III sPLA2 activity. Q9NZ20. QFRET BODIPY PC-A2 liposome hydrolysis, fluorescence. inhibition, % at 12.2 µM. 0.56% of 370,000 active;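 active = inhibition above mean plus 3 SD of compounds lying within the high and low control bounds, cut at about 19% in these data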;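 note: 0% = median of test compound wells and 100% = no enzyme DMSO wells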
Target sequence (Q9NZ20 whole entry, looked up): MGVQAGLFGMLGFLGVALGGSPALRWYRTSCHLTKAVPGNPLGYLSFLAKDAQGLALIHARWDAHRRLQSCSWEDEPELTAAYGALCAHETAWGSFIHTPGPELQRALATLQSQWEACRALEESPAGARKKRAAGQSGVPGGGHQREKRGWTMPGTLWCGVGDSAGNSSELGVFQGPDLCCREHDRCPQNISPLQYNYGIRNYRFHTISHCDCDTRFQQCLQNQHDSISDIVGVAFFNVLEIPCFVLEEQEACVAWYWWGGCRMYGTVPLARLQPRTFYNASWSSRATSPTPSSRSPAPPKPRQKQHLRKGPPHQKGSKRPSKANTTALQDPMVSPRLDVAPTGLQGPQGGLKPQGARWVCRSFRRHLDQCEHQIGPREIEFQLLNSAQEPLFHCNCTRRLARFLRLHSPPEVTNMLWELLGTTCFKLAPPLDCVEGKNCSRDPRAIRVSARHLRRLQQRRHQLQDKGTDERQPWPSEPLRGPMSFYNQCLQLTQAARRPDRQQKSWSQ
rCAG binder conf – r(CAG) RNA repeat binding, confirmation. 70% of 4,300 active. TO-PRO-1 dye displacement fluorescence. shares compounds with rCAG binder. inhibition, % at 3 µM;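 active = inhibition above a per-plate cutoff, the mean inhibition of sample wells plus 3 SD, cut at about 35% in these data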;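 note: loss of TO-PRO-1 fluorescence as compound displaces dye from 1x1 AA loop RNA; 0% = DMSO only wells and 100% = 100 µM mitoxantrone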
dCAG dye counter – DNA CAG dye complex inhibition counter-screen. 94% of 4,300 active. inhibition, % at 3 µM. shares compounds with rCAG binder. d(CAG) DNA oligo TO-PRO-1 dye displacement, fluorescence;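 active = inhibition above its plate's cutoff, the mean test-well inhibition plus 3 SD, cut at about 4.8% in these data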;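 note: 0% = DNA dye mix with DMSO and 100% = 100 µM mitoxantrone; hits displace the dye from DNA and so lower well fluorescence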
* = called active by the depositor; x = no result given.

SMILES | rCAG binder | bovine MsrA act | MsrA inh | PG9 binder | sPLA2-III inh | rCAG binder conf | dCAG dye counter
O=C1NC(c2cc(Cl)cc([N+](=O)[O-])c2O)Nc2ccccc21 (stereo not given) | 35* | -3 | 0 | 1 | -5 | 80* | 45*
COC(=O)[C@]12C[C@H](CC(=O)N3CCN(C(=O)c4ccco4)CC3)C(=O)N(Cc3ccc(Cl)cc3Cl)C1=C[C@H](C1CCCC1)O[C@@H]2C | 9 | x | x | x | -5 | x | x
CC(C)(C)c1ccc(S(=O)(=O)N2CCC(c3cn4ccccc4n3)CC2)cc1 | 7 | x | x | x | -15 | x | x
Cc1cccc(-c2cccc3c4c([nH]c23)[C@@H]2C[C@H](N(C)C(=O)C3CCCCC3)[C@H]([C@H](C)O)CN2CC4)c1 | 3 | x | x | x | 3 | x | x
CN(Cc1ccccc1)S(=O)(=O)c1cccc(C(=O)OCC2CCCCC2)c1 | 3 | x | x | x | 2 | x | x
Clc1cccc(Cc2c(-c3cccc(Br)c3)nc3ccc(Br)cn23)c1 | 52* | -2 | -1 | 1 | -24 | 39* | 9.1*
COc1cc(/C=N/N=C2/NC(=O)C(CC(=O)O)S2)ccc1OCc1cccc(Cl)c1 (stereo not given) | 43* | -6 | 3 | 0 | -8 | 26 | 5.5*
O=C(CCN1C(=O)/C(=C/c2cccs2)SC1=S)Nc1ccc(C(=O)O)c(O)c1 | 93* | -1 | 0 | -1 | -32 | 80* | 50*
Cc1ccc2c(c1)CCCN2S(=O)(=O)c1cccc(C(=O)Nc2ccccc2C(=O)O)c1 | 83* | -2 | -1 | 0 | -50 | 85* | 63*
Cc1cc(C)cc(C(=O)OCCCN(C)C2CN(Cc3cn(Cc4ccccc4C(F)(F)F)nn3)S(=O)(=O)C2)c1 (stereo not given) | 0 | x | x | x | -29 | x | x
CCC(=O)N(C1=C(NC)C(=O)c2ccccc2C1=O)C(C)C | -5 | -2 | -2 | -3 | 4 | x | x
COC(=O)[C@]12C[C@H](CC(=O)NCCC(C)C)C(=O)N(CCC3=CCCCC3)C1=C[C@H](C(C)C)O[C@@H]2C1CC1 | 3 | x | x | x | -2 | x | x
CCC(C)Nc1nc(N)c([N+](=O)[O-])c(NCCO)n1 (stereo not given) | 2 | -5 | 3 | 1 | 0 | x | x
O=c1cc(CSc2ccc(Cl)cc2)[nH]c2[nH]n(-c3ccccc3)c(=O)c12 | 56* | -1 | 3 | -1 | 14 | 36* | 13*
O=C(O)c1cccc(Nc2nc(-c3ccccc3)nc3ccccc23)c1 | 49* | -1 | 3 | -1 | -32 | 34 | 7.6*
Cc1c(C)n(Cc2ccc(-c3ccccc3C(=O)O)cc2)c2ccc(C(=O)N[C@@H](C)c3ccc(Br)cc3)cc12 | 77* | x | x | x | -62 | 77* | 38*
Cc1csc(NC(=O)c2cc(-c3ccco3)nc3ccccc23)n1 | 44* | -5 | 0 | -2 | 4 | 46* | 20*
CN(Cc1cn(Cc2ccc(Cl)cc2)nn1)C1CN(Cc2cn(Cc3ccc(Cl)cc3)nn2)S(=O)(=O)C1 (stereo not given) | 2 | -3 | 1 | 1 | -10 | x | x
Cc1cccc(NC(=O)CN2C(=O)/C(=C3\SC(=S)N(CC4CCCO4)C3=O)c3ccccc32)c1 (stereo not given) | x | -4 | x | x | x | x | x
COCC(=O)N(C)[C@H]1C[C@H]2c3[nH]c4cccc(-c5cccc(F)c5)c4c3CCN2C(=O)[C@H]1[C@H](C)O | 4 | x | x | x | -13 | x | x
COC(=O)c1ccc(N2C(=O)CC(N3CCN(c4ccccc4)CC3)C2=O)cc1 (stereo not given) | 2 | 0 | 1 | 1 | 1 | x | x
CC(=Cc1ccccc1)C=C1SC(=S)N(CCCC(=O)Nc2ccc(C(=O)O)c(O)c2)C1=O | 93* | -5 | 0 | -3 | -33 | 92* | 76*
CSc1nc(SCCO)c2sc3nc(-c4ccco4)c4c(c3c2n1)CC(C)(C)OC4 | 39* | 0 | 2 | 1 | 12 | 39* | 20*
Cc1ccccc1S(=O)(=O)N1C(c2ccc(Cl)cc2)CC=C(C(=O)O)C1c1cccc(Cl)c1 (stereo not given) | 84* | x | 0 | 0 | -4 | 77* | 40*
N#Cc1sc2nccc(Nc3ccccc3)c2c1N | 38* | -8 | 3 | -4 | 1 | 2 | 0
SMILES | rCAG binder | bovine MsrA act | MsrA inh | PG9 binder | sPLA2-III inh | rCAG binder conf | dCAG dye counter
C[C@@H](CO)N(Cc1cn(Cc2ccccc2)nn1)S(=O)(=O)c1ccccc1Br | 1 | x | x | x | 6 | x | x
COc1ccc2c(c1)CN1CN(CC(C)C)S(=O)(=O)CC21 (stereo not given) | 2 | x | x | x | 8 | x | x
Cc1cccc(C)c1N/C=C/c1onc(C)c1[N+](=O)[O-] | 1 | -12 | 2 | 1 | -2 | x | x
CC(C)[C@H](NC(=O)[C@H](C)NC(=O)OC(C)(C)C)C(=O)N1CCC2CCN(Cc3ccccc3)CC21 (stereo not given in full) | -2 | x | 0 | -1 | 12 | x | x
COc1ccc(-n2c(SCC(=O)NC3CCCCCC3)nnc2-c2ccncc2)cc1 | 3 | x | x | x | 5 | x | x
CC(=O)c1cccc(NC(=O)C2(C)Cc3c(-c4cccc(C(F)(F)F)c4)ccnc3O2)c1 (stereo not given) | 0 | -1 | 1 | -2 | -3 | x | x
O=C(O)c1ccc(-n2cccc2/C=N\NC(=O)c2cc3cc(Br)ccc3o2)cc1 | 50* | -6 | 3 | 0 | -22 | 46* | 15*
Cc1nc(SC(C)C(=O)Nc2cccc(C(F)(F)F)c2)c2c(C)c(C(=O)O)sc2n1 (stereo not given) | 37* | 5 | 1 | 1 | -2 | 60* | 21*
O=C(NN=Cc1ccc(O)cc1O)c1ccccc1NS(=O)(=O)c1cccs1 | 43* | 3 | 3 | -1 | -9 | 41* | 14*
CC(C)C[C@H]1COc2cccc(N3CCCC3)c2S(=O)(=O)N1C | 1 | x | x | x | 6 | x | x
O=C(Nc1ccc(S(=O)(=O)Nc2cnc3ccccc3n2)cc1)c1cc(F)c(F)cc1Cl | 40* | -11 | 3 | -2 | -31 | 28 | 4
CCOc1ccc(-n2c(O)c(/C=N/NC(=O)C3COc4ccccc4O3)c3ccccc3c2=O)cc1 (stereo not given) | 76* | -4 | 4 | -3 | 13 | 74* | 37*
CCC(C(=O)O)n1nnc(-c2ccc(-c3ccc(OC)cc3)cc2)n1 (stereo not given) | 48* | -3 | -1 | -1 | -14 | 36* | 10*
COc1cc(C2C(C#N)=C(N)Oc3c2ccc2ccccc32)ccc1OCC(=O)Nc1ccc(C)cc1 (stereo not given) | 38* | -1 | 0 | -2 | -36 | 17 | 13*
CC(=O)N1c2ccccc2C(C)=NCC1C(=O)NC1CCCCC1 (stereo not given) | -1 | x | x | x | -2 | x | x
CCOC(=O)C1CCN(C(=O)c2ccc(C)o2)CC1 | 4 | -4 | 0 | -1 | 2 | x | x
CCc1nnc(NS(=O)(=O)c2ccc(NC(=O)c3ccc(Cl)cc3)cc2)s1 | 43* | -4 | 1 | -3 | -29 | 33 | 9.1*
CC1(C(=O)NS(=O)(=O)c2ccc(Cl)s2)CCN1C(=O)c1ccc(C2CCCCC2)cc1 (stereo not given) | 66* | -1 | -1 | -2 | -31 | 74* | 37*
